This is an account of results in ChEMBL document CHEMBL1961873, “Compounds: GSK PKIS; Assays: Nanosyn kinase panel” (2012).

For orientation: inhibition means the drop in the measured response relative to a control, in per cent.

In assay [1] the target is Tyrosine-protein kinase Fer (Homo sapiens) (UniProt P16591). To be noted: at 1 µM.
The target of assay [2] is Tyrosine-protein kinase Fes/Fps (Homo sapiens) (UniProt P07332). To be noted: at 0.1 µM.
The target is the same in assay [3]. The note with it: at 1 µM.
The target in assay [4] is Fibroblast growth factor receptor 1 (Homo sapiens) (UniProt P11362). To be noted: at 0.1 µM.
For assay [5] the target is unchanged. To be noted: at 1 µM.
Assay [6] addresses Fibroblast growth factor receptor 2 (Homo sapiens) (UniProt P21802). To be noted: at 0.1 µM.
Assay [7] has the same target. The note with it: at 1 µM.
Assay [8] concerns the target Fibroblast growth factor receptor 3 (Homo sapiens) (UniProt P22607). To be noted: at 0.1 µM.
Assay [9] has the same target. To be noted: at 1 µM.
The target in assay [10] is Fibroblast growth factor receptor 4 (Homo sapiens) (UniProt P22455). The note with it: at 0.1 µM.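 Note: values are mean percent inhibition of FGFR4.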
Fibroblast growth factor receptor 4 (Homo sapiens), sequence (P22455 22-802 limits assumed): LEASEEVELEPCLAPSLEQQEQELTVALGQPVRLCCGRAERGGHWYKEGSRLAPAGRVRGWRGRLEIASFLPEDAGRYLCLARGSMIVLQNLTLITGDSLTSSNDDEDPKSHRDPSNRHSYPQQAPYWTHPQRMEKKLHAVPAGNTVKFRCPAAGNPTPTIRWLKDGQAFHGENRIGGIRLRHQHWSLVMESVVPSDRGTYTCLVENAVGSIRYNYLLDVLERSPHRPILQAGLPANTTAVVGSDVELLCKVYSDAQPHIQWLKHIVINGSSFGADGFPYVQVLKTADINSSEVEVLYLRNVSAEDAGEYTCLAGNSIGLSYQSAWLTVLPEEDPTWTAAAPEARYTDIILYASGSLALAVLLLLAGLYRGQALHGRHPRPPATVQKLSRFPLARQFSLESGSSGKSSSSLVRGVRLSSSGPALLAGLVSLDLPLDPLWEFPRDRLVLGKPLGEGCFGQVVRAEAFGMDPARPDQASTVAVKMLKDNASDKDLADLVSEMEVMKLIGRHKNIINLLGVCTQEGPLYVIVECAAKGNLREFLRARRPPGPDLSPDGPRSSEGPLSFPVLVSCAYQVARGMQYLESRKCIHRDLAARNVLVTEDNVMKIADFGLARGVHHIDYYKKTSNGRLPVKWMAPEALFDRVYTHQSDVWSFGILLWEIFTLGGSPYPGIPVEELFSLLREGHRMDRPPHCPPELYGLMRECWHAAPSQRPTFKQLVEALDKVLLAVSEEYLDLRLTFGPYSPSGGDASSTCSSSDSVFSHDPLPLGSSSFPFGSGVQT

Tyrosine-protein kinase Fer (Homo sapiens), sequence (P16591 whole entry, looked up): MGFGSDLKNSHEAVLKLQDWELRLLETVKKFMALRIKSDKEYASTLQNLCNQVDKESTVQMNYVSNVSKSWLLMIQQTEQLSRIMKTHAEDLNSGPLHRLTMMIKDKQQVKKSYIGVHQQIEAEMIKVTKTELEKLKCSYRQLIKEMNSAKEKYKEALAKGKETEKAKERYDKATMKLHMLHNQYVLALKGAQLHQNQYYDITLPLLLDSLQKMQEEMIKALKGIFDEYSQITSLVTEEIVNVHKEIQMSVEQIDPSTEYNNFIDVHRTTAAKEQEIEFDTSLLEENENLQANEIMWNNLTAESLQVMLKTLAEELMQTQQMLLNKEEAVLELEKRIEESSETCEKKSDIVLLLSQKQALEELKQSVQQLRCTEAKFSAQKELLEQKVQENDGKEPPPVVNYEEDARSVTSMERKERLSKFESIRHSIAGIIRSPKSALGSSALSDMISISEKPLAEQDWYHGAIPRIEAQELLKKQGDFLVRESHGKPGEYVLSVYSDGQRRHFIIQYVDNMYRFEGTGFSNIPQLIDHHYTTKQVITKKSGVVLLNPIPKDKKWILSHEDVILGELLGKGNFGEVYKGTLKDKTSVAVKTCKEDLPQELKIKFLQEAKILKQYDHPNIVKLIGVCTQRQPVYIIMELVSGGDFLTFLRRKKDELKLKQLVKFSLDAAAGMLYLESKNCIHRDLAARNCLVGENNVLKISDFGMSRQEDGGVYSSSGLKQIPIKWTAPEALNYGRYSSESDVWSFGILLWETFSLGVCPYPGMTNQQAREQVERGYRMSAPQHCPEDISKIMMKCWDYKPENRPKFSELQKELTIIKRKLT
Fibroblast growth factor receptor 1 (Homo sapiens), sequence (P11362 22-822 limits assumed): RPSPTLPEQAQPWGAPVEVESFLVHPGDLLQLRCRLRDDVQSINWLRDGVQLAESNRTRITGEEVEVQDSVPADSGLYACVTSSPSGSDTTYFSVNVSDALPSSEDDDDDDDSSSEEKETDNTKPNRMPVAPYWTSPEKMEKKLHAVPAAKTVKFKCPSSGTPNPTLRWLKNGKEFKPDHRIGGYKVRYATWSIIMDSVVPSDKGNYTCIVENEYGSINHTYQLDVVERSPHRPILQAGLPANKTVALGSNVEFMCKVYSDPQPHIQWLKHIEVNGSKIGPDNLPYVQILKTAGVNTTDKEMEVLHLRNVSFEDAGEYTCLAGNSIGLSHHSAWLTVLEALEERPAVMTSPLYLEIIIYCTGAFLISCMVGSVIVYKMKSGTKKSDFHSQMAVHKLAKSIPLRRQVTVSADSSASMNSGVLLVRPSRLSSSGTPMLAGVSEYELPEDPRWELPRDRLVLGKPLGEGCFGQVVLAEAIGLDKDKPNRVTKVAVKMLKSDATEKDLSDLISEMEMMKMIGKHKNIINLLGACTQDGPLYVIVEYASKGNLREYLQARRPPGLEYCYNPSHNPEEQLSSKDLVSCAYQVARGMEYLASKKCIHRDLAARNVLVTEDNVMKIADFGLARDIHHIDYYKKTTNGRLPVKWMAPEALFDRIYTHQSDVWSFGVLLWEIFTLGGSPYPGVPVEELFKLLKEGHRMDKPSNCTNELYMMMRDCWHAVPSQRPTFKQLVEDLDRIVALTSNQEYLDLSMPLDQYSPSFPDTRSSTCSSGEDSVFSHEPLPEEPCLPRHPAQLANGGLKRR
Fibroblast growth factor receptor 3 (Homo sapiens), sequence (P22607 23-806 limits assumed): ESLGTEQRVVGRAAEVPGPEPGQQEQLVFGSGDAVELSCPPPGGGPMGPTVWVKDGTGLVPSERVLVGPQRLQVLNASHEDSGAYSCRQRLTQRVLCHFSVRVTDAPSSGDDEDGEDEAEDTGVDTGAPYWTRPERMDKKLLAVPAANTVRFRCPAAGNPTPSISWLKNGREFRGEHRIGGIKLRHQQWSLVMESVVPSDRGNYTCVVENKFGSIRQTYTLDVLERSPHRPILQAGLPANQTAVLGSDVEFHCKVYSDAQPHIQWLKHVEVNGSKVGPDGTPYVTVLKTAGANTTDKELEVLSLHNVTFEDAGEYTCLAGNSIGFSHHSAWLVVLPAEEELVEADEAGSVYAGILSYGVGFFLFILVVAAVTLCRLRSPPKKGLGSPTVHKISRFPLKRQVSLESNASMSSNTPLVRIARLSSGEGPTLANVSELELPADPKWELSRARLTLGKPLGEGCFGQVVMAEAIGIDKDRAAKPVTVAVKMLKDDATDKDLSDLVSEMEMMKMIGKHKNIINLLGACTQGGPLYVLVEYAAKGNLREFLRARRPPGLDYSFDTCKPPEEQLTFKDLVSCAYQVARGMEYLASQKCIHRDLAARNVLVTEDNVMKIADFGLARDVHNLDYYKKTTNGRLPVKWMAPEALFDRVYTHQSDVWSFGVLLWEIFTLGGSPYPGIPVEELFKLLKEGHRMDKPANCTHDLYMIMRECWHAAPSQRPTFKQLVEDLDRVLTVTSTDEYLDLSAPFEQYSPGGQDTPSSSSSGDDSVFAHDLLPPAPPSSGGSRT
Tyrosine-protein kinase Fes/Fps (Homo sapiens), sequence (P07332 whole entry): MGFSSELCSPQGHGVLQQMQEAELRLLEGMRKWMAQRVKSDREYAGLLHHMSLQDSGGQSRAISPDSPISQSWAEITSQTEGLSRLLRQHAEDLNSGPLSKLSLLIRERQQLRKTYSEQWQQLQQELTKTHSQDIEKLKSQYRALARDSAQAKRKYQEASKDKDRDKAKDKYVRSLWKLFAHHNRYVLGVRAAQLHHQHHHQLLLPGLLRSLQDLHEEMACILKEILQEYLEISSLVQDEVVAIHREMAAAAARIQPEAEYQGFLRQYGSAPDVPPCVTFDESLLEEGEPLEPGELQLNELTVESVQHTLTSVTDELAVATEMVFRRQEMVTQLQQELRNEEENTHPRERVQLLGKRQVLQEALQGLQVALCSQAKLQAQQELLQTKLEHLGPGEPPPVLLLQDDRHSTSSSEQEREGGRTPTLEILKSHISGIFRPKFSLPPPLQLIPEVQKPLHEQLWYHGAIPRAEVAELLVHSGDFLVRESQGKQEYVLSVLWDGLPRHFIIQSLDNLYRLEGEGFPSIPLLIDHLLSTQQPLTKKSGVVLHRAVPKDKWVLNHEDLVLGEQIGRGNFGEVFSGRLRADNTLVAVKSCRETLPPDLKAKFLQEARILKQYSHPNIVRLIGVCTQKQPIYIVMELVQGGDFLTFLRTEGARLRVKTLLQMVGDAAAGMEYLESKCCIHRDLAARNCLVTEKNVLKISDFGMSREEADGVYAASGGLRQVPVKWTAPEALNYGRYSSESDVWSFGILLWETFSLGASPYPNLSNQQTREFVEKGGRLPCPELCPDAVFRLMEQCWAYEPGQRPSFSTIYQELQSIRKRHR
Fibroblast growth factor receptor 2 (Homo sapiens), sequence (P21802 22-821 limits assumed): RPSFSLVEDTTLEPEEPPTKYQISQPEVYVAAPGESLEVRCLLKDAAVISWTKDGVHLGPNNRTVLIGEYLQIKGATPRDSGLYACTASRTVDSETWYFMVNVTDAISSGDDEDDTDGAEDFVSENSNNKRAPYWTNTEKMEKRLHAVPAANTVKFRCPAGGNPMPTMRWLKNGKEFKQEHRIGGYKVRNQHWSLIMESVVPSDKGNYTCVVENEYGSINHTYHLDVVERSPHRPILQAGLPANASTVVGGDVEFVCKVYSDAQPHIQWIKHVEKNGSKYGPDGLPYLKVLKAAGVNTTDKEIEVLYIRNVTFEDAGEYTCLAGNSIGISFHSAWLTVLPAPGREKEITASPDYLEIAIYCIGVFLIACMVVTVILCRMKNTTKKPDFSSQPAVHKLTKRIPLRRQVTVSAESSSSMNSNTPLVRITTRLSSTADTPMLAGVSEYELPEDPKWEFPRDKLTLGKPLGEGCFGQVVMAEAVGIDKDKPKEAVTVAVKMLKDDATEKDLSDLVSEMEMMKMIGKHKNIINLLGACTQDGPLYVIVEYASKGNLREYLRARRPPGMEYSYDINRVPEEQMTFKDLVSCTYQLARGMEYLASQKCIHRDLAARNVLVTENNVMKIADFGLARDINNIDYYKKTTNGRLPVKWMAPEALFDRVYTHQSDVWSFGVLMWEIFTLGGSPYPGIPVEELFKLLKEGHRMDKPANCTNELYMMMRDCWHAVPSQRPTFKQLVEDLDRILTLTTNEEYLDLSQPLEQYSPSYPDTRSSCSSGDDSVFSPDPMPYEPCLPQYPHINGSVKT

With `CCCN(CCS(C)(=O)=O)Cc1ccc(-c2ccc3ncnc(Nc4ccc(OCc5cccc(F)c5)c(Cl)c4)c3c2)o1`, the inhibition in [1] was 5.25%; in assay [2] it was 1.38%; in assay [3] it was 1.43%; in assay [4], 3.02%; in assay [5] it was 2.95%; in assay [6], -0.3%. For the same compound, the inhibition in assay [7] was 2.2%; in assay [8], 3.56%; in assay [9], 2.41%; in [10], 1.61%.
Regarding `CN1CCC(n2cnc(-c3ccc(F)cc3)c2-c2ccnc(Nc3ccccc3)n2)CC1`, the inhibition in assay [1] is 4.62%; in assay [2], 2.34%; in assay [3] it was 3.11%; in assay [4] it was 1.2%; in assay [5], -0.76%; in assay [6], 2.32%. In addition, the inhibition in assay [7] was 4.35%; in [8], 4.39%; in [9] it was 0.24%; in assay [10], 0.09%.
As to `CC1=C(C(=O)Nc2cc(Cl)c3[nH]ncc3c2)C(c2ccc(C(F)(F)F)cc2)CC(=O)N1` (stereo not given), the inhibition in [1] is 3.32%; in [2], 2.07%; in assay [3], 2.33%; in assay [4], -0.25%; in assay [5], 2.9%; in assay [6], 3.38%. Besides, the inhibition was determined as 3.56% in assay [7], 9.2% in [8], 3.77% in assay [9] and 2.42% in [10].
As for `CC(=O)Nc1cccc(C#Cc2cncnc2Nc2ccc(OCc3cccc(F)c3)c(Cl)c2)c1`, the inhibition in [1] worked out at 1.14%; in [2] it was 3.02%; in assay [3], 3.58%; in assay [4], 5.54%; in [5], 8.04%; in [6] it was 2.27%. In addition, the inhibition in [7] was 5.67%; in assay [8], 4.66%; in assay [9], 5.53%; in [10] it was 0.9%.
Regarding `CCOc1ccc2c(-c3ccnc(Nc4cccc(C(F)(F)F)c4)n3)cnn2n1`, the inhibition in assay [1] was 7.63%; in [2], 2.3%; in assay [3], 2.59%; in assay [4] it was 2.54%; in [5] it was 7.08%; in assay [6], 3.04%. For the same compound, the inhibition in assay [7] was 7.12%; in assay [8], 2.18%; in assay [9], 5.74%; in [10], -0.43%.
As to `N#Cc1c(NC(=O)c2ccc(F)cc2)sc2c1CCCC2`, the inhibition in assay [1] came to 0.95%; in assay [2], 0.56%; in assay [3] it was 1.22%; in [4], 1.48%; in assay [5], 2.08%; in [6], 1.6%. The inhibition is 3.48% in assay [7], 1.58% in [8], 2.77% in [9] and 0.23% in assay [10].
Regarding `N#Cc1c(NC(=O)CN2CCOCC2)sc2c1CCCC2`, the inhibition in assay [1] stood at 9.05%; in [2], 3.37%; in assay [3], 6.23%; in assay [4] it was 4.57%; in assay [5], 3.5%; in [6] it was 3.03%. Moreover, the inhibition was 7.88% in [7], 3.63% in [8], 6.45% in [9] and -0.36% in assay [10].
Regarding `CCN1CCC(CC(=O)Nc2n[nH]c3nnc(-c4cccc(F)c4F)cc23)CC1`, the inhibition is 1.74% in assay [1]; 2.37% in assay [2]; 2.12% in assay [3]; 0.21% in [4]; 0.41% in assay [5]; 0.64% in assay [6]. For the same compound, the inhibition in [7] was 3.38%; in [8] it was -1.19%; in assay [9], 1.89%; in assay [10] it was 0.88%.
Consider `Cc1ccc2c(-c3ccnc(Nc4ccccc4)n3)c(-c3ccc(F)cc3)nn2n1`, for which the inhibition was found to be 8.06% in [1]; 2.61% in [2]; 5.64% in assay [3]; 9.59% in assay [4]; 10.9% in assay [5]; 7.81% in [6]. Also, the inhibition in [7] was determined as 13%; in assay [8], 6.27%; in assay [9], 8.54%; in assay [10], 1.19%.
Turning to `Cc1cccc(Nc2ncc(-c3ccccc3)o2)c1`, the inhibition in [1] came to 7.96%; in assay [2], 1.97%; in assay [3] it was 3.44%; in assay [4], 5.23%; in assay [5] it was 3.22%; in [6], 6.15%. In addition, the inhibition in assay [7] is 6.52%; in assay [8] it was 6.68%; in assay [9], 4.17%; in assay [10], 2.94%.
Consider `COc1cc(Nc2nccc(Nc3ccc4c(C)n[nH]c4c3)n2)cc(OC)c1OC`, for which the inhibition worked out at 36.1% in [1]; 3.05% in [2]; 10.6% in assay [3]; 5.2% in assay [4]; 24.8% in assay [5]; 7.33% in assay [6]. The inhibition is 39.8% in assay [7], 8.22% in assay [8], 30.5% in assay [9] and 2.39% in assay [10].
For `COc1ccc2c(-c3ccnc(Nc4cccc(OC(F)(F)F)c4)n3)cnn2n1`, the inhibition in [1] was 16.5%; in assay [2], 3.41%; in assay [3] it was 8.88%; in assay [4], 1.54%; in assay [5], 0.82%; in [6], 11.6%. Besides, the inhibition turned out to be 6.91% in [7], 5.66% in assay [8], 6.19% in assay [9] and 1.76% in [10].
`CCNC(=O)O[C@H]1CN[C@H](C#Cc2cc3ncnc(Nc4ccc(OCc5cccc(F)c5)c(Cl)c4)c3s2)C1`: the inhibition is -0.34% in [1]; 2.67% in [2]; 3.23% in [3]; 3.91% in [4]; 4.51% in assay [5]; 2.71% in assay [6]. In addition, the inhibition was 4.31% in assay [7], 4.87% in assay [8], 4.14% in assay [9] and 1.14% in [10].
In the case of `CCn1cc(-c2ccnc3[nH]ccc23)c(-c2cccc(NC(=O)Nc3ccc(OCc4ccccc4)cc3)c2)n1`, the inhibition in assay [1] is 5.87%; in [2], 0.81%; in assay [3], 2.87%; in [4] it was -0.96%; in assay [5] it was -2.55%; in [6], -0.49%. Moreover, the inhibition is 0.34% in [7], -0.88% in [8], 0.39% in assay [9] and -0.55% in assay [10].
For `CN1CCC(n2cnc(-c3ccc(F)cc3)c2-c2ccnc(N)n2)CC1`, the inhibition in [1] is 8.24%; in [2], 2.63%; in [3], 2.33%; in [4] it was -0.33%; in assay [5] it was -2.26%; in assay [6], 1.68%. Besides, the inhibition in assay [7] was found to be 4.49%; in [8], 3.51%; in [9], 4.31%; in assay [10], 1.4%.
With `Clc1ccc(-c2nn3ncccc3c2-c2ccnc(Nc3ccccc3)n2)cc1`, the inhibition was 4.34% in [1]; 0.87% in [2]; 1.62% in assay [3]; -0.82% in assay [4]; 7.85% in assay [5]; 0.58% in assay [6]. Moreover, the inhibition in assay [7] amounted to 10.3%; in [8], 4.85%; in [9] it was 6%; in assay [10], 1.52%.
